# Reference: PubChem BioAssay
# For some assays here: Potency and affinity values are given separately. Calls of active or inactive are those of the source. Unless noted, no stated cut-off is given here; in the data, active means inhibition above about 80%; inactive means the rest.
# Assays:
# [1] = polyglutamine-triggered caspase-3 activation inhibitors, cell-based (AID 1583); settings: polyglutamine-induced caspase-3 activation, cell assay; stronger effect = higher value;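 tested at 10 µM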
# [2] = suppressors of polyQ aggregation in yeast, 75Q-TubU reporter (AID 1593); settings: Yeast 75Q polyglutamine aggregation reporter
# [3] = rescue of polyQ-huntingtin neuronal dysfunction in worms, whole organism, C. elegans mechanosensory neurons, N-terminal huntingtin (AID 1599); settings: touch response, stronger effect = higher value
# [4] = inhibitors of mitochondrial cytochrome c release, biochemical, purified mitochondria (AID 1603); settings: stronger effect = lower value;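 further: mouse liver mitochondria challenged with calcium chloride; signal normalized to the plate average as 100%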
# [5] = inhibitors of polyQ protein aggregation (AID 1604); settings: polyglutamine-induced protein aggregation inhibition assay; stronger effect = higher value; tested at 2.5 µM
# [6] = enhancers of glutamate uptake in motor neurons, MN-1 cell line (AID 1612); settings: MN-1 motor neuron cells, stronger effect = higher value;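 further: tested at 1 µM final; 0% = mean of DMSO vehicle wells on each plate; positive means more glutamate uptake than control and negative means less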
# [7] = reducers of polyQ inclusions in PC12 cells, cell-based, NGF-treated PC12, GFPQ80 (AID 1614); settings: PC12 NGF-treated GFP-polyQ80 inclusion reduction;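 further: lower means fewer inclusions and 0 means no inclusions at all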
# [8] = suppressors of polyglutamine aggregation in yeast, 75Q-TubH (AID 1616); settings: S. cerevisiae 75Q-TubH polyglutamine aggregation suppression; stronger effect = higher value
# [9] = circadian clock period modulators, cell-based, LOPAC library, luminescence reporter (AID 2774; call rule not given here;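 further: values are relative to mean of DMSO wells on each plate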); settings: circadian reporter cells, at 7 µM, actives lie on both sides
# [10] = system: Hepatitis C virus NS3 helicase; assay: HCV NS3 helicase inhibitors, primary screen, biochemical, fluorescence polarization, LOPAC1280 library (AID 687035; in the data active means inhibition above about 37%); settings: Purified HCV NS3 helicase, Cy5-dT15 ssDNA binding fluorescence polarization; stronger effect = higher value; concentration not given here
# [11] = Cy5 fluorescence quenching or enhancement artefacts, artefact control for HCV NS3 helicase inhibitor project, biochemical, LOPAC1280 (AID 687037; call rule not given here); settings: Cy5-DNA-NS3h complex fluorescence interference counterscreen
# [12] = LFS_MB_P medulloblastoma growth inhibition, cell-based, chromothripsis tumors, cisplatin or BGB combos (AID 1671449); settings: LFS_MB_P medulloblastoma cells;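 further: cells exposed for 96 hours; 0% = vehicle DMSO and 100% = killing by high DMSO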
# [13] = HDN33 neuroblastoma growth inhibition, cell-based, chromothripsis tumors, cisplatin or BGB combos (AID 1671450); settings: HDN33 neuroblastoma cells, stronger effect = higher value;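 further: cells exposed to compound for four days; 0% = vehicle DMSO and 100% = cell killing by high DMSO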
# [14] = ICB984 medulloblastoma cell growth inhibition, synergistic combos for chromothripsis tumors, cisplatin or BGB combos (AID 1671451; call rule not given here;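 further: cells exposed for 96 hours before readout; 0% = vehicle DMSO and 100% = killing by high DMSO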); settings: ICB984 medulloblastoma cells, drug combinations, stronger effect = higher value
# [15] = LFS_MB_1R medulloblastoma cell growth inhibition, synergistic combos for chromothripsis tumors, cisplatin or BGB combos (AID 1671452); settings: LFS_MB_1R medulloblastoma cells, stronger effect = higher value;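 further: cells exposed for 96 hours before readout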
# [16] = HTB85 osteosarcoma cell growth inhibition, synergistic combos for chromothripsis tumors, BGB or cisplatin IC20 combos (AID 1671453); settings: HTB85 osteosarcoma cells, drug combinations, stronger effect = higher value;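 further: cells exposed for 96 hours before readout; 0% = vehicle DMSO and 100% = high DMSO killing control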
# [17] = CRL2098 osteosarcoma cell growth inhibition, synergistic combos for chromothripsis tumors, BGB or cisplatin IC20 combos (AID 1671454); settings: CRL2098 osteosarcoma cells, drug combinations, stronger effect = higher value;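 further: cells exposed for 96 h before readout; 0% = vehicle DMSO and 100% = killing by high DMSO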
# [18] = HD-MB03 medulloblastoma cell growth inhibition, synergistic combos for chromothripsis tumors, BGB or cisplatin IC20 combos (AID 1671455; in the data active means inhibition above about 83%;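 further: 0% = vehicle DMSO and 100% = high DMSO as cytotoxic control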); settings: HD-MB03 medulloblastoma cells, stronger effect = higher value
# [19] = UWB1.289 ovarian carcinoma cell growth inhibition, synergistic combos for chromothripsis tumors, BGB or cisplatin combos (AID 1671456); settings: UWB1.289 ovarian carcinoma cells, stronger effect = higher value;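 further: cells exposed to compound for four days; 0% = vehicle DMSO and 100% = killing by high DMSO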
# [20] = LFS_MB_2R medulloblastoma cell growth inhibition, synergistic combos for chromothripsis tumors, cisplatin combos (AID 1671457); settings: LFS_MB_2R medulloblastoma cells, stronger effect = higher value;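 further: cells exposed to compound for four days before readout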
# [21] = MDA-MB-436 breast carcinoma cell growth inhibition, synergistic combos for chromothripsis tumors, BGB or cisplatin combos (AID 1671458; call rule not given here;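 further: cells exposed for 96 hours; 0% = vehicle DMSO and 100% = killing by high DMSO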); settings: MDA-MB-436 breast carcinoma growth inhibition, drug combinations, stronger effect = higher value
# [22] = UWB1.289_BRCA1 ovarian cancer growth, cell-based, BGB or cisplatin combinations (AID 1671459); settings: UWB1.289 BRCA1 ovarian carcinoma, drug combinations, stronger effect = higher value
# [23] = human astrocyte viability loss, single and combined drugs, cytotoxicity control for chromothriptic childhood tumor combination screen, cell-based, BGB or cisplatin IC20 combos (AID 1671460); settings: Human astrocytes, drug combinations, stronger effect = higher value;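 further: cells exposed to compounds for 96 hours before viability readout; 0% = vehicle and 100% = killing control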
# [24] = growth inhibition of BT084 medulloblastoma cells, cell-based, ICGC_MB145, cisplatin and BGB IC40 combos (AID 1671461); settings: drug combinations, stronger effect = higher value;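 further: cells exposed to drugs for 96 hours; 0% = vehicle DMSO and 100% = high DMSO full killing control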
# [25] = growth inhibition of RCMB18 medulloblastoma cells, cell-based, cisplatin and BGB IC40 combos (AID 1671462); settings: stronger effect = higher value;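 further: cells exposed to compound for four days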
# [26] = growth inhibition of CRL1545 osteosarcoma cells, cell-based, cisplatin and BGB IC20 combos (AID 1671464); settings: stronger effect = higher value;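 further: cells exposed to compound for 96 hours before readout; 0% = vehicle DMSO and 100% = high DMSO killing control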
# [27] = measured here: combination with BGB IC40, at 0.05 µM
# [28] = measured here: with BGB IC20 combination, at 0.5 µM
# [29] = measured here: with cisplatin IC20 combination, at 0.5 µM
# [30] = measured here: combination with cisplatin, at 0.5 µM
# [31] = measured here: combination with cisplatin, at 5 µM
compound,measurement,setting,value
CCOC(=O)C1(c2ccccc2)CCN(C)CC1,inhibition,[1],15%
same,score,[2],1.03
same,rescue above control,[3],5.54
same,cytochrome c release ratio,[4],0.93
same,inhibition of aggregation,[5],7.48%
same,glutamate uptake change,[6],5.98%
same,inclusion score,[7],2
same,aggregation suppression score,[8],1.14
CCN(CC)C(=O)N[C@@H]1C=C2c3cccc4[nH]cc(c34)C[C@H]2N(C)C1,period change,[9],0.415 h (inactive)
NC(Cc1ccc(N(CCCl)CCCl)cc1)C(=O)O (stereo not given),period change,[9],0.08 h (inactive)
same,inhibition,[10],-5% (inactive)
same,fluorescence ratio (interference),[11],1 (inactive)
same,inhibition,"[12]; at 0.5 µM, stronger effect = higher value",-11.1% (inactive)
same,inhibition,"[12]; measured here: combination with BGB IC20, at 0.005 µM",-25.1%
same,inhibition,"[12]; measured here: combination with BGB IC40, at 0.005 µM",-17.8%
same,inhibition,[12]; [27],-29.1%
same,inhibition,"[12]; measured here: combination with cisplatin, at 0.5 µM, stronger effect = higher value",-3.85%
same,inhibition,"[12]; measured here: combination with cisplatin, at 5 µM, stronger effect = higher value",7.41%
same,inhibition,"[13]; BGB combo, at 5 µM",28.5%
same,inhibition,[13]; at 0.5 µM,-17.3% (inactive)
same,inhibition,"[13]; cisplatin combo, at 5 µM",18.9%
same,inhibition,[13]; [28],-14.2%
same,inhibition,[13]; [29],-16.2%
same,inhibition,"[13]; single agent, at 5 µM",3.9%
same,inhibition,"[14]; BGB IC20 combo, at 0.005 µM",-15.2%
same,inhibition,"[14]; BGB IC40 combo, at 0.005 µM",-22.4%
same,inhibition,"[14]; BGB IC40 combo, at 0.05 µM",14.2%
same,inhibition,[14]; at 0.5 µM,-37% (inactive)
same,inhibition,"[14]; cisplatin combo, at 0.05 µM",11.8%
same,inhibition,"[14]; cisplatin combo, at 0.5 µM",-52.6%
same,inhibition,"[14]; cisplatin combo, at 5 µM",-29.7%
same,inhibition,"[14]; measured here: 5 uM single agent, at 5 µM",-16.8%
same,inhibition,[15]; at 0.5 µM,-27.3% (inactive)
same,inhibition,[15]; [27],-28.4%
same,inhibition,[15]; [30],-42.9%
same,inhibition,[15]; [31],34.7%
same,inhibition,[16]; at 0.5 µM,5.83% (inactive)
same,inhibition,"[16]; measured here: with BGB IC20, at 0.5 µM",1.88%
same,inhibition,"[16]; measured here: with BGB IC20, at 5 µM",54.4%
same,inhibition,"[16]; measured here: with cisplatin IC20, at 0.5 µM",-13.1%
same,inhibition,"[16]; measured here: with cisplatin IC20, at 5 µM",74.4%
same,inhibition,"[16]; single agent, at 5 µM",59.9%
same,inhibition,[17]; at 0.5 µM,-91.3% (inactive)
same,inhibition,"[17]; measured here: combination with BGB at IC20, at 0.5 µM",-104%
same,inhibition,"[17]; measured here: combination with cisplatin at IC20, at 0.5 µM",-99.5%
same,inhibition,[18]; at 0.5 µM,12.1% (inactive)
same,inhibition,"[18]; measured here: combo with BGB at IC20, at 0.5 µM",19.3%
same,inhibition,"[18]; measured here: combo with cisplatin at IC20, at 0.5 µM",20.5%
same,inhibition,[19]; at 0.5 µM,-2.07% (inactive)
same,inhibition,"[19]; measured here: inhibition with BGB combination, at 0.05 µM",-36%
same,inhibition,"[19]; measured here: inhibition with cisplatin combination, at 0.05 µM",-22.5%
same,inhibition,[20]; at 0.5 µM,-18.9% (inactive)
same,inhibition,[20]; [30],-23.8%
same,inhibition,[20]; [31],-58.8%
same,inhibition,[21]; at 0.5 µM,10.4% (inactive)
same,inhibition,"[21]; measured here: BGB combination, at 0.5 µM",2.27%
same,inhibition,"[21]; measured here: BGB combination, at 5 µM",8.02%
same,inhibition,"[21]; measured here: cisplatin combination, at 0.5 µM",6.39%
same,inhibition,"[21]; measured here: cisplatin combination, at 5 µM",33.3%
same,inhibition,"[22]; BGB combination, concentration series, at 5 µM",31.5%
same,inhibition,[22]; at 0.5 µM,4.15% (inactive)
same,inhibition,"[22]; cisplatin combination, concentration series, at 5 µM",41.4%
same,inhibition,[23]; at 0.5 µM,16.9% (inactive)
same,inhibition,"[23]; measured here: combo with BGB IC20, at 0.5 µM",22.5%
same,inhibition,"[23]; measured here: combo with cisplatin IC20, at 0.5 µM",4.4%
same,inhibition,[24]; at 0.5 µM,-14.6% (inactive)
same,inhibition,"[24]; cisplatin combination, at 0.5 µM",5.86%
same,inhibition,"[24]; cisplatin combination, at 5 µM",35.1%
same,inhibition,"[24]; measured here: BGB IC40 combination 0.05 uM, at 0.05 µM",-5.01%
same,inhibition,"[24]; single agent, at 5 µM",-20.7%
same,inhibition,[25]; at 0.5 µM,-26.4% (inactive)
same,inhibition,"[25]; cisplatin combo, at 5 µM",81.5%
same,inhibition,"[25]; measured here: BGB IC40 combination, at 0.05 µM",-33.2%
same,inhibition,[25]; [30],-31.6%
same,inhibition,"[25]; single agent, at 5 µM",-6.56%
same,inhibition,[26]; at 0.5 µM,-21.6% (inactive)
same,inhibition,[26]; [28],-14.9%
same,inhibition,[26]; [29],-27.8%
same,inhibition,"[26]; single agent, at 0.05 µM",-31.8%
same,inhibition,"[26]; single agent, at 5 µM",43.7%
